Read-out in test [1]: Interleukin 6 (IL6), IL6 (gene 3569)
The test is described as follows: BSK_BT_xIL6: BioMAP Diversity Plus: BT Assay for Interleukin 6 (IL6) Biomarker Activity (AID 2284228). The conditions noted are these: primary human B cells with PBMC. In outline: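 Readout: secreted IL-6 via Luminex xMAP multiplex, 24 h post-dosing. System: primary human B cells co-cultured with PBMC. Signal change scored relative to DMSO vehicle, positive fitting direction.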

Read-out in test [2]: Interleukin 17A (IL17A), IL17A (gene 3605)
Briefly: BSK_BT_xIL17A: BioMAP Diversity Plus: BT Assay for Interleukin 17A (IL17A) Biomarker Activity (AID 2284229). The conditions noted are these: primary human B cells with PBMC. In outline: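 Luminex xMAP readout of secreted IL-17A; human B cell + PBMC co-culture; 24 h post-dose; positive-direction fit vs DMSO negative control.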

Read-out in test [3]: Tumor necrosis factor (Homo sapiens) (UniProt P01375)
Briefly: BSK_BT_xTNFa: BioMAP Diversity Plus: BT Assay for Tumor necrosis factor alpha (TNF-alpha) Biomarker Activity (AID 2284230). To be noted: primary human B cells with PBMC. Put shortly: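 B cells with PBMC in co-culture, dosed and sampled at 24 h; secreted TNF-alpha measured by Luminex xMAP bead assay. Activity fitted in the gain direction against DMSO as negative control and baseline.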

Read-out in test [4]: Vascular cell adhesion molecule 1 (VCAM1), VCAM1 (gene 7412)
The test is described as follows: BSK_MyoF_VCAM1: BioMAP Diversity Plus: MyoF Assay for Vascular cell adhesion molecule 1 (VCAM1) Biomarker Activity (AID 2284231). The conditions noted are these: primary human lung fibroblasts. In outline:
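MyoF system, lung fibroblasts; 24 h post-dose; VCAM-1 by ELISA; gain-of-signal fit vs DMSO baseline.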

Test [5] is described as follows: TAMU_PeakParms_SingleDonor1434_QT: Texas A&M University (TAMU) 1.5-hr Human Induced Pluripotent Stem Cell (iPSC)-derived Cardiomyocytes Calcium (Ca+2) Flux Assay for Cardiotoxicity: QT (decay-rise ratio) (AID 2284235; active means hit-call score of the fitted dose curve at least 0.9, where 1 is the maximum). Put shortly:
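iPSC-derived cardiomyocytes (single donor 1434) dosed at 0.2, 1, 10, 100 uM final in 0.5% DMSO, 90 min at 37C. Ca2+ flux fluorescence decay/rise ratio; EC05 (5% increase versus DMSO) as POD, excluding beat-arrest and severe-notch data.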

Test [6] can be described thus: UKN4_HCS_LUHMES_cell_viability: Viability Assessment in the University of Konstanz (UKN) Leist Lab Neurite Outgrowth Assay in human LUHMES cells (UKN4) (AID 2284232). In outline: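 Fluorescence intensity from high-content imaging of Hoechst H-33342/calcein-AM-stained cells served as the viability read-out. Human LUHMES precursors were differentiated 2 days, replated and treated 24 h; curves were fitted bidirectionally against DMSO.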

The nature of test [7]: UKN2_HCS_IMR90_cell_viability: Viability Assessment in the University of Konstanz (UKN) Leist Lab Neural Crest Cell Migration Assay in human induced IMR90 Pluripotent Stem Cells (UKN2) (AID 2284233).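 Further: viability of neural crest cells differentiated from IMR90 iPSC measured by calcein-AM fluorescence imaging.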 Put shortly: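 Neural crest cells derived from IMR90 iPSC migrate into a stopper-free zone for 24 h in EGF/FGF medium, then are exposed to compound for 24 h. Viability assessed by calcein-AM and Hoechst staining with high-content imaging, fitted bidirectionally versus DMSO.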

Test [8] can be described thus: CCTE_Mundy_HCI_Cortical_NOG_NeuronCount: CCTE's Neurite Outgrowth Assay in rat cortical cells for Neuron Count, Mundy Lab (AID 2284236; active means hit-call score of the fitted dose curve at least 0.9, where 1 is the maximum;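 further: neurons counted by imaging betaIII-tubulin and Hoechst stained cortical cells; cells exposed to compound for about 48 hours before fixation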). In outline: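 Read-out: neuron number by high-content imaging of betaIII-tubulin (Alexa Fluor-488) and Hoechst-labelled rat primary cortical cells.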
A short description of test [9]: TAMU_HCS_1.5hr_SingleDonor1434_Cytotoxicity: Cytotoxicity Assessment using High-content Screening (HCS) Fluorescent Imaging for the Texas A&M University (TAMU) 1.5-hr Human Induced Pluripotent Stem Cell (iPSC)-derived Cardiotoxicity Assay (AID 2284234; active means hit-call score of the fitted dose curve at least 0.9, where 1 is the maximum). In outline: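 Human iPSC-derived cardiomyocytes dosed at 0.2, 1, 10, 100 uM final (0.5% DMSO) for 90 min at 37 C. Hoechst 33342-stained nuclei counted by 10x high-content imaging; POD is EC10, a 10% drop in total cell count versus DMSO.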

A short description of test [10]: CCTE_Mundy_HCI_Cortical_NOG_BPCount: CCTE's Neurite Outgrowth Assay in rat cortical cells for Branch Point Count, Mundy Lab (AID 2284237).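 Further: branch points counted about two days after chemical exposure.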 Put shortly:
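Measured 50.33 h after dosing, this morphology endpoint uses rat primary cortical cultures labelled for betaIII-tubulin. Branch points are quantified by high-content imaging, with DMSO as negative control and baseline.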

Several values for one entry are separate records, joined by “and”; a condition that tells them apart may be missing. Identical values can stand only once. Inconclusive results are not listed. Some structures have more than one record in an assay (separate samples or runs), and their calls can disagree. Activity calls are given as the source filed them. How the source made its calls, unless noted: active means hit-call score of the fitted dose curve at least 0.9, where 1 is the maximum; inactive means score below 0.9.

Sequence of Tumor necrosis factor (Homo sapiens) (P01375 whole entry, looked up): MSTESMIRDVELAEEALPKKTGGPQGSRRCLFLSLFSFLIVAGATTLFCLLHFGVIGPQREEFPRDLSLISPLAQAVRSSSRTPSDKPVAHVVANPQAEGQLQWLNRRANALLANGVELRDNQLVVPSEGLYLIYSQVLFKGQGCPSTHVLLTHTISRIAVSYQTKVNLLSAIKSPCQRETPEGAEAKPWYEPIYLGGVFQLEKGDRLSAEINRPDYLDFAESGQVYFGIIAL

Regarding `NCC(F)(F)C(F)(F)C(F)(F)C(F)(F)C(F)(F)C(F)(F)C(F)(F)F`, the outcome in test [1], in test [2], in test [3] and in [4] was inactive.

With `OCCC(F)(F)C(F)(F)C(F)(F)C(F)(F)C(F)(F)C(F)(F)C(F)(F)C(F)(F)F`, the AC50 in [1] was 53.1 µM (active) and 52.6 µM (active); in test [2] it was 44.1 µM (active) and 43.9 µM (active); in [3], 45.5 µM (active) and 41.3 µM (active); in test [4] it was 13.4 µM (active) and 9.75 µM (active).

Regarding `c1ccc2cc3c(ccc4ccccc43)cc2c1`, the outcome in [5] was inactive.

As for `c1ccc2c(c1)Cc1ccccc1-2`, the outcome in test [5] was inactive.

As to `CCCCCCCCCCCCCC[N+](C)(C)C`, the AC50 in test [1] is 4.27 µM (active); in test [2], 1.48 µM (active); in test [3], 2.59 µM (active); in test [4], 3.84 µM (active).

With `OCCC(F)(F)C(F)(F)C(F)(F)C(F)(F)C(F)(F)C(F)(F)F`, the half-maximal activity concentration (AC50) in test [1] is 49.1 µM (active); in [2], 43.1 µM (active); in test [3], 41.4 µM (active). Also, the outcome in [1], in test [2], in test [3] and in test [4] was inactive.

For `c1ccc2c(c1)ccc1ccccc12`, the result in [5] was inactive.

Regarding `C=C(C)C(=O)OCCC(F)(F)C(F)(F)C(F)(F)C(F)(F)C(F)(F)C(F)(F)F`, the result in test [1], in [2], in test [3] and in test [4] was inactive.

In the case of `FC(F)(I)C(F)(F)C(F)(F)C(F)(F)C(F)(F)C(F)(F)I`, the values for the AC50 in test [3] and in test [4] were 21.2 µM (active) [middle of 5 runs] and 5.28 µM (active) [middle of 5 runs], respectively.

Consider `CC1=C(/C=C/C(C)=C/C=C/C(C)=C/C(=O)O)C(C)(C)CCC1`, for which the AC50 in test [6] is 48 µM (active). Besides, the call in test [7] and in test [8] was inactive.

For the compound `CC#C[C@]1(O)CC[C@H]2[C@@H]3CCC4=CC(=O)CCC4=C3[C@@H](c3ccc(N(C)C)cc3)C[C@@]21C`, the compound was classed as inactive in test [6] and in test [9]. The AC50 in [7] was 16.5 µM (active) and 8.62 µM (active); in [8], 69.2 µM (active) and 15 µM (active); in [10] it was 26.2 µM (active) and 24.2 µM (active).

Regarding `C[C@@H]1C[C@H]2[C@@H]3CCC4=CC(=O)C=C[C@]4(C)[C@@]3(F)[C@@H](O)C[C@]2(C)[C@@]1(O)C(=O)COP(=O)(O)O`, the AC50 in test [1] is 863 nM (active) and 1.34 µM (active); in test [2], 0.1 µM (active); in test [3], 245 nM (active) and 100 nM (active). Further, in test [4], the result was inactive.

For the compound `CN1CCC[C@H]1c1cccnc1`, the outcome in test [6], in [7] and in [8] was inactive.

The record behind these values is PubChem BioAssay (EPA / NIEHS).
